# Like-named read-outs stand apart in the source and are kept apart here.
# Legend:
# Conditions in all cases: read-out: apparent Kd, n = 1
# CLK4 = test system: CLK4
# FER = test system: FER
# FLT4 = test system: FLT4
# [1] = compound concentrations:100 nM and 1000 nM (sheet 'Lestaurtinib' of Supplementary Table 1),run:Lestaurtinib_02795_R1,Plate:MR022
# [2] = compound concentrations:100 nM and 1000 nM (sheet 'Lestaurtinib' of Supplementary Table 1),run:Lestaurtinib_02795_R2,Plate:MR022
# [3] = compound concentrations:100 nM and 1000 nM (sheet 'Lestaurtinib' of Supplementary Table 1),run:Lestaurtinib_02802_R2,Plate:MR029
# [4] = compound concentrations:100 nM and 1000 nM (sheet 'Lestaurtinib' of Supplementary Table 1),run:Lestaurtinib_02802_R3,Plate:MR029
# [5] = compound concentrations:100 nM and 1000 nM (sheet 'Lestaurtinib' of Supplementary Table 1),run:Lestaurtinib_03172_R3,Plate:MR031
# [6] = compound concentrations:100 nM and 1000 nM (sheet 'Lestaurtinib' of Supplementary Table 1),run:Lestaurtinib_03252_R2,Plate:MR032
# [7] = compound concentrations:100 nM and 1000 nM (sheet 'Lestaurtinib' of Supplementary Table 1),run:Lestaurtinib_03260_R1,Plate:MR033
# [8] = compound concentrations:100 nM and 1000 nM (sheet 'Lestaurtinib' of Supplementary Table 1),run:Lestaurtinib_03260_R2,Plate:MR033
# [9] = compound concentrations:100 nM and 1000 nM (sheet 'Lestaurtinib' of Supplementary Table 1),run:Lestaurtinib_03260_R3,Plate:MR033
# [10] = compound concentrations:100 nM and 1000 nM (sheet 'Lestaurtinib' of Supplementary Table 1),run:Lestaurtinib_02339_R1,Plate:MR001
# [11] = compound concentrations:100 nM and 1000 nM (sheet 'Lestaurtinib' of Supplementary Table 1),run:Lestaurtinib_02339_R2,Plate:MR001
# [12] = compound concentrations:100 nM and 1000 nM (sheet 'Lestaurtinib' of Supplementary Table 1),run:Lestaurtinib_02364_R2,Plate:MR002
substance,measurement,setting,value
Lestaurtinib,potency estimated from few doses,"CLK4; compound concentrations:100 nM and 1000 nM (sheet 'Lestaurtinib' of Supplementary Table 1),run:Lestaurtinib_02768_R3,Plate:MR028",50.7 nM
same,potency estimated from few doses,CLK4; [1],63.3 nM
same,potency estimated from few doses,CLK4; [2],42.4 nM
same,potency estimated from few doses,CLK4; [3],62.9 nM
same,potency estimated from few doses,CLK4; [4],42.9 nM
same,potency estimated from few doses,"CLK4; compound concentrations:100 nM and 1000 nM (sheet 'Lestaurtinib' of Supplementary Table 1),run:Lestaurtinib_02896_R1,Plate:MR030",45.2 nM
same,potency estimated from few doses,"CLK4; compound concentrations:100 nM and 1000 nM (sheet 'Lestaurtinib' of Supplementary Table 1),run:Lestaurtinib_02896_R2,Plate:MR030",44.9 nM
same,potency estimated from few doses,CLK4; [5],82.5 nM
same,potency estimated from few doses,CLK4; [6],38.7 nM
same,potency estimated from few doses,CLK4; [7],95 nM
same,potency estimated from few doses,CLK4; [8],130 nM
same,potency estimated from few doses,CLK4; [9],60.5 nM
same,potency estimated from few doses,FER; [10],361 nM
same,potency estimated from few doses,FER; [11],254 nM
same,potency estimated from few doses,"FER; compound concentrations:100 nM and 1000 nM (sheet 'Lestaurtinib' of Supplementary Table 1),run:Lestaurtinib_02339_R3,Plate:MR001",336 nM
same,potency estimated from few doses,"FER; compound concentrations:100 nM and 1000 nM (sheet 'Lestaurtinib' of Supplementary Table 1),run:Lestaurtinib_02364_R1,Plate:MR002",298 nM
same,potency estimated from few doses,FER; [12],396 nM
same,potency estimated from few doses,"FER; compound concentrations:100 nM and 1000 nM (sheet 'Lestaurtinib' of Supplementary Table 1),run:Lestaurtinib_02367_R1,Plate:MR003",327 nM
same,potency estimated from few doses,"FER; compound concentrations:100 nM and 1000 nM (sheet 'Lestaurtinib' of Supplementary Table 1),run:Lestaurtinib_02367_R2,Plate:MR003",319 nM
same,potency estimated from few doses,"FER; compound concentrations:100 nM and 1000 nM (sheet 'Lestaurtinib' of Supplementary Table 1),run:Lestaurtinib_02367_R3,Plate:MR003",310 nM
same,potency estimated from few doses,"FER; compound concentrations:100 nM and 1000 nM (sheet 'Lestaurtinib' of Supplementary Table 1),run:Lestaurtinib_02381_R1,Plate:MR004",385 nM
same,potency estimated from few doses,"FER; compound concentrations:100 nM and 1000 nM (sheet 'Lestaurtinib' of Supplementary Table 1),run:Lestaurtinib_02381_R2,Plate:MR004",362 nM
same,potency estimated from few doses,"FER; compound concentrations:100 nM and 1000 nM (sheet 'Lestaurtinib' of Supplementary Table 1),run:Lestaurtinib_02381_R3,Plate:MR004",336 nM
same,potency estimated from few doses,"FER; compound concentrations:100 nM and 1000 nM (sheet 'Lestaurtinib' of Supplementary Table 1),run:Lestaurtinib_02407_R3,Plate:MR005",459 nM
same,potency estimated from few doses,"FER; compound concentrations:100 nM and 1000 nM (sheet 'Lestaurtinib' of Supplementary Table 1),run:Lestaurtinib_02422_R3,Plate:MR006",307 nM
same,potency estimated from few doses,"FER; compound concentrations:100 nM and 1000 nM (sheet 'Lestaurtinib' of Supplementary Table 1),run:Lestaurtinib_02437_R2,Plate:MR007",347 nM
same,potency estimated from few doses,"FER; compound concentrations:100 nM and 1000 nM (sheet 'Lestaurtinib' of Supplementary Table 1),run:Lestaurtinib_02437_R3,Plate:MR007",30.6 nM
same,potency estimated from few doses,"FER; compound concentrations:100 nM and 1000 nM (sheet 'Lestaurtinib' of Supplementary Table 1),run:Lestaurtinib_02438_R1,Plate:MR008",352 nM
same,potency estimated from few doses,"FER; compound concentrations:100 nM and 1000 nM (sheet 'Lestaurtinib' of Supplementary Table 1),run:Lestaurtinib_02438_R2,Plate:MR008",345 nM
same,potency estimated from few doses,"FER; compound concentrations:100 nM and 1000 nM (sheet 'Lestaurtinib' of Supplementary Table 1),run:Lestaurtinib_02438_R3,Plate:MR008",356 nM
same,potency estimated from few doses,"FER; compound concentrations:100 nM and 1000 nM (sheet 'Lestaurtinib' of Supplementary Table 1),run:Lestaurtinib_02443_R1,Plate:MR009",347 nM
same,potency estimated from few doses,"FER; compound concentrations:100 nM and 1000 nM (sheet 'Lestaurtinib' of Supplementary Table 1),run:Lestaurtinib_02443_R2,Plate:MR009",358 nM
same,potency estimated from few doses,"FER; compound concentrations:100 nM and 1000 nM (sheet 'Lestaurtinib' of Supplementary Table 1),run:Lestaurtinib_02473_R2,Plate:MR010",343 nM
same,potency estimated from few doses,"FER; compound concentrations:100 nM and 1000 nM (sheet 'Lestaurtinib' of Supplementary Table 1),run:Lestaurtinib_02482_R1,Plate:MR011",406 nM
same,potency estimated from few doses,"FER; compound concentrations:100 nM and 1000 nM (sheet 'Lestaurtinib' of Supplementary Table 1),run:Lestaurtinib_02482_R2,Plate:MR011",336 nM
same,potency estimated from few doses,"FER; compound concentrations:100 nM and 1000 nM (sheet 'Lestaurtinib' of Supplementary Table 1),run:Lestaurtinib_02487_R1,Plate:MR012",221 nM
same,potency estimated from few doses,"FER; compound concentrations:100 nM and 1000 nM (sheet 'Lestaurtinib' of Supplementary Table 1),run:Lestaurtinib_02496_R1,Plate:MR013",306 nM
same,potency estimated from few doses,"FER; compound concentrations:100 nM and 1000 nM (sheet 'Lestaurtinib' of Supplementary Table 1),run:Lestaurtinib_02566_R1,Plate:MR014",269 nM
same,potency estimated from few doses,"FER; compound concentrations:100 nM and 1000 nM (sheet 'Lestaurtinib' of Supplementary Table 1),run:Lestaurtinib_02572_R2,Plate:MR015",259 nM
same,potency estimated from few doses,"FER; compound concentrations:100 nM and 1000 nM (sheet 'Lestaurtinib' of Supplementary Table 1),run:Lestaurtinib_02572_R3,Plate:MR015",447 nM
same,potency estimated from few doses,"FER; compound concentrations:100 nM and 1000 nM (sheet 'Lestaurtinib' of Supplementary Table 1),run:Lestaurtinib_02584_R1,Plate:MR017",332 nM
same,potency estimated from few doses,"FER; compound concentrations:100 nM and 1000 nM (sheet 'Lestaurtinib' of Supplementary Table 1),run:Lestaurtinib_02584_R3,Plate:MR017",351 nM
same,potency estimated from few doses,"FER; compound concentrations:100 nM and 1000 nM (sheet 'Lestaurtinib' of Supplementary Table 1),run:Lestaurtinib_02601_R2,Plate:MR018",394 nM
same,potency estimated from few doses,"FER; compound concentrations:100 nM and 1000 nM (sheet 'Lestaurtinib' of Supplementary Table 1),run:Lestaurtinib_02601_R3,Plate:MR018",42.4 nM
same,potency estimated from few doses,"FER; compound concentrations:100 nM and 1000 nM (sheet 'Lestaurtinib' of Supplementary Table 1),run:Lestaurtinib_02606_R2,Plate:MR019",83.6 nM
same,potency estimated from few doses,"FER; compound concentrations:100 nM and 1000 nM (sheet 'Lestaurtinib' of Supplementary Table 1),run:Lestaurtinib_02606_R3,Plate:MR019",355 nM
same,potency estimated from few doses,"FER; compound concentrations:100 nM and 1000 nM (sheet 'Lestaurtinib' of Supplementary Table 1),run:Lestaurtinib_02624_R3,Plate:MR020",365 nM
same,potency estimated from few doses,"FER; compound concentrations:100 nM and 1000 nM (sheet 'Lestaurtinib' of Supplementary Table 1),run:Lestaurtinib_02724_R2,Plate:MR021",436 nM
same,potency estimated from few doses,"FER; compound concentrations:100 nM and 1000 nM (sheet 'Lestaurtinib' of Supplementary Table 1),run:Lestaurtinib_02748_R1,Plate:MR024",268 nM
same,potency estimated from few doses,"FER; compound concentrations:100 nM and 1000 nM (sheet 'Lestaurtinib' of Supplementary Table 1),run:Lestaurtinib_02748_R3,Plate:MR024",278 nM
same,potency estimated from few doses,"FER; compound concentrations:100 nM and 1000 nM (sheet 'Lestaurtinib' of Supplementary Table 1),run:Lestaurtinib_02752_R1,Plate:MR025",356 nM
same,potency estimated from few doses,"FER; compound concentrations:100 nM and 1000 nM (sheet 'Lestaurtinib' of Supplementary Table 1),run:Lestaurtinib_02752_R2,Plate:MR025",297 nM
same,potency estimated from few doses,"FER; compound concentrations:100 nM and 1000 nM (sheet 'Lestaurtinib' of Supplementary Table 1),run:Lestaurtinib_02752_R3,Plate:MR025",327 nM
same,potency estimated from few doses,"FER; compound concentrations:100 nM and 1000 nM (sheet 'Lestaurtinib' of Supplementary Table 1),run:Lestaurtinib_02765_R1,Plate:MR026",564 nM
same,potency estimated from few doses,"FER; compound concentrations:100 nM and 1000 nM (sheet 'Lestaurtinib' of Supplementary Table 1),run:Lestaurtinib_02765_R2,Plate:MR026",481 nM
same,potency estimated from few doses,"FER; compound concentrations:100 nM and 1000 nM (sheet 'Lestaurtinib' of Supplementary Table 1),run:Lestaurtinib_02765_R3,Plate:MR026",549 nM
same,potency estimated from few doses,"FER; compound concentrations:100 nM and 1000 nM (sheet 'Lestaurtinib' of Supplementary Table 1),run:Lestaurtinib_02766_R1,Plate:MR027",277 nM
same,potency estimated from few doses,"FER; compound concentrations:100 nM and 1000 nM (sheet 'Lestaurtinib' of Supplementary Table 1),run:Lestaurtinib_02766_R2,Plate:MR027",25.3 nM
same,potency estimated from few doses,"FER; compound concentrations:100 nM and 1000 nM (sheet 'Lestaurtinib' of Supplementary Table 1),run:Lestaurtinib_02766_R3,Plate:MR027",321 nM
same,potency estimated from few doses,FER; [1],454 nM
same,potency estimated from few doses,FER; [2],356 nM
same,potency estimated from few doses,"FER; compound concentrations:100 nM and 1000 nM (sheet 'Lestaurtinib' of Supplementary Table 1),run:Lestaurtinib_02795_R3,Plate:MR022",372 nM
same,potency estimated from few doses,FER; [3],296 nM
same,potency estimated from few doses,FER; [4],12.4 nM
same,potency estimated from few doses,"FER; compound concentrations:100 nM and 1000 nM (sheet 'Lestaurtinib' of Supplementary Table 1),run:Lestaurtinib_03172_R2,Plate:MR031",386 nM
same,potency estimated from few doses,FER; [5],315 nM
same,potency estimated from few doses,FER; [6],25 nM
same,potency estimated from few doses,FER; [7],469 nM
same,potency estimated from few doses,FER; [8],487 nM
same,potency estimated from few doses,FER; [9],351 nM
same,potency estimated from few doses,FLT4; [10],345 nM
same,potency estimated from few doses,FLT4; [11],300 nM
same,potency estimated from few doses,FLT4; [12],289 nM

# — publication PMC11062922 (Nature Chemical Biology, 2023)
